EZH2 inh: blocks human EZH2/PRC2 H3K27 methylation | Q15910 | DELFIA TRF, 1 h | inhibition, % at 12.5 µM | hit rate 0.35% among 57,000;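 active = mean inhibition of replicates at least 50% and every single replicate also reaching 50%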;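 note: dimethyl H3K27 on biotinylated H3 21-44 peptide detected by antibody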
Target sequence (Q15910 whole entry, looked up): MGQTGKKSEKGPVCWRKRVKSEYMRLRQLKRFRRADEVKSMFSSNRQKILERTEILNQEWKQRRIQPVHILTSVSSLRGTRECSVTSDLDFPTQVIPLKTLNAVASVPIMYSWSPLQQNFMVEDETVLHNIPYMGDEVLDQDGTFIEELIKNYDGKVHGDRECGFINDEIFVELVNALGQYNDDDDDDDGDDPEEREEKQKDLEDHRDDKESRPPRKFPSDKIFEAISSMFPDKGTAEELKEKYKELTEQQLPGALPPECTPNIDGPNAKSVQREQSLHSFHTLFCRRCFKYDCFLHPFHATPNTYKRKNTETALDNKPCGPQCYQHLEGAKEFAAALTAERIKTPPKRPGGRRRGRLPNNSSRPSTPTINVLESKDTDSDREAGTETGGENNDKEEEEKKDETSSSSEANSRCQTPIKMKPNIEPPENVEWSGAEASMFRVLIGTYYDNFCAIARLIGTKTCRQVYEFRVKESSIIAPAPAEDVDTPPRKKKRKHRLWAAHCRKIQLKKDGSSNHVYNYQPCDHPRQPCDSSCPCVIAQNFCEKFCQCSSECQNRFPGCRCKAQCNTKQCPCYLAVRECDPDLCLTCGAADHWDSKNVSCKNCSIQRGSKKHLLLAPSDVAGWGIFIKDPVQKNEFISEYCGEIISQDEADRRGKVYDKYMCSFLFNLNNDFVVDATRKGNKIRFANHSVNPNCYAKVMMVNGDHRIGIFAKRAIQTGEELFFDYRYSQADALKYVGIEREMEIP
Numbers stand for hits. This is one part of a sample in which hits are shown more often than they occur.

How did O=C1c2c(O)cc(O)cc2OC(c2ccc(O)cc2)C1C1C(=O)c2c(O)cc(O)cc2OC1c1ccc(O)cc1 (stereo not drawn) do in these assays?
EZH2 inh: inactive

How did COc1ccc(NC(=O)CSc2nc(C)cc(C(F)(F)F)n2)c([N+](=O)[O-])c1 do in these assays?
EZH2 inh: inactive

Results for CNC[C@@H]1Oc2ccc(N)cc2C(=O)N([C@H](C)CO)C[C@H]1C ?
EZH2 inh: inactive

Results for O=C(CCc1ccc(O)cc1)c1c(O)cc(O)cc1O[C@@H]1O[C@H](CO)[C@@H](O)[C@H](O)[C@H]1O ?
EZH2 inh: inactive

How did CC(C)NC(=O)N(C)C[C@@H]1Oc2cc(C#CC3CC3)ccc2S(=O)(=O)N([C@@H](C)CO)C[C@H]1C do in these assays?
EZH2 inh: inactive

What do the screens show for `C[C@@H]1O[C@@H](O[C@@H]2[C@@H](O)[C@H](Oc3c(-c4ccc(O)cc4)oc4cc(O)cc(O)c4c3=O)O[C@H](CO)[C@H]2O)[C@H](O)[C@H](O)[C@H]1O`?
EZH2 inh: 59

Results for COc1cc2c(c(O)c1OC)C(=O)CC(c1ccc(O)cc1)O2 (stereo not drawn) ?
EZH2 inh: inactive

How did C[C@@H]1CN([C@H](C)CO)C(=O)c2cccc(NS(=O)(=O)c3ccc(Cl)cc3)c2O[C@H]1CN(C)Cc1ccncc1 do in these assays?
EZH2 inh: inactive

What do the screens show for `Cc1ccc(O)c(NC(=S)NC(=O)c2ccc(-c3ccccc3[N+](=O)[O-])o2)c1`?
EZH2 inh: inactive

Results for c1cnc(SCCCCOc2ccc3c(c2)CCC3)nc1 ?
EZH2 inh: 54

How did Cc1cccc(C(=O)O)c1NC(=O)C(C)Oc1ccc(Cl)cc1Cl (stereo not drawn) do in these assays?
EZH2 inh: inactive

How did CC1(C)CC[C@]2(C(=O)O)CC[C@]3(C)C(=CCC4[C@@]5(C)C[C@@H](O)[C@H](O)C(CO)(CO)C5CC[C@]43C)C2[C@@H]1O (stereo partly drawn) do in these assays?
EZH2 inh: inactive

What do the screens show for `O=C(CSc1n[nH]c(-c2ccc(Cl)cc2)n1)Nc1ccc(Br)c(Cl)c1`?
EZH2 inh: inactive

Results for O=c1c(O)c(-c2cc(O)c(O)c(O)c2)oc2cc(O)cc(O)c12 ?
EZH2 inh: 93.1

Results for O=C(NCC[C@H]1CC[C@@H](NC(=O)C2CCC2)[C@@H](CO)O1)c1cnccn1 ?
EZH2 inh: inactive

Results for CNC[C@H]1Oc2ncc(-c3cccc(F)c3)cc2C(=O)N([C@@H](C)CO)C[C@H]1C ?
EZH2 inh: inactive

Results for O=C(CCc1ccc(O)cc1)c1c(O)c([C@@H]2O[C@H](CO)[C@@H](O)[C@H](O)[C@H]2O)c(O)c([C@@H]2O[C@H](CO)[C@@H](O)[C@H](O)[C@H]2O)c1O ?
EZH2 inh: inactive

What do the screens show for `N#Cc1c(-c2ccco2)nc(SCC(=O)Nc2ccc(I)cc2)[nH]c1=O`?
EZH2 inh: 54

Results for O=C(CSc1n[nH]c(-c2ccco2)n1)Nc1ccc(F)cc1 ?
EZH2 inh: inactive

What do the screens show for `O=C(NO)c1cccc(C(=O)N/N=C/c2ccc3ccccc3c2)c1`?
EZH2 inh: inactive

Results for O=C(O)c1cccc(CSc2nc(-c3ccc(Cl)cc3)cc(C(F)(F)F)n2)c1 ?
EZH2 inh: 50

How did Cc1noc(C)c1NC(=O)NCC[C@@H]1CC[C@H](NC(=O)c2ccccc2)[C@H](CO)O1 do in these assays?
EZH2 inh: inactive

Results for CCC(=O)N(C)C[C@H]1Oc2ncc(C#Cc3ccccc3)cc2C(=O)N([C@H](C)CO)C[C@@H]1C ?
EZH2 inh: inactive

Results for C/C=C1\C(O[C@@H]2O[C@H](CO)[C@@H](O)[C@H](O)[C@H]2O)OC=C(C(=O)OC)C1CC(=O)OC[C@H]1O[C@@H](OCCc2ccc(O)cc2)[C@H](OC(=O)CC2C(C(=O)OC)=COC(O[C@@H]3O[C@H](CO)[C@@H](O)[C@H](O)[C@H]3O)/C2=C\C)[C@@H](O)[C@@H]1O (stereo partly drawn) ?
EZH2 inh: inactive

Results for C[C@@H]1CCCCO[C@@H](CN(C)S(C)(=O)=O)[C@H](C)CN([C@@H](C)CO)C(=O)c2cc(N(C)C)ccc2O1 ?
EZH2 inh: inactive

What do the screens show for `COc1cc(-c2oc3cc(O)cc(O)c3c(=O)c2OC2OC(CO[C@@H]3O[C@@H](C)[C@H](O)[C@@H](O)[C@H]3O)C(O)C(O)C2O)ccc1O` (stereo partly drawn)?
EZH2 inh: inactive

Results for COc1cc(Br)cc(/C=N/NC(=O)c2ccccc2O)c1O ?
EZH2 inh: inactive

How did C[C@@H]1CCCCO[C@H](CN(C)S(C)(=O)=O)[C@H](C)CN([C@@H](C)CO)C(=O)c2cc(N(C)C)ccc2O1 do in these assays?
EZH2 inh: inactive

How did COC(=O)C(NC(=O)c1ccccc1)(c1c(C)[nH]n(-c2ccccc2)c1=O)C(F)(F)F (stereo not drawn) do in these assays?
EZH2 inh: inactive

Results for Cc1noc(C)c1NC(=O)N(C)C[C@H]1Oc2ccc(NC(=O)CCCCCC(=O)Nc3ccccc3N)cc2CC(=O)N([C@@H](C)CO)C[C@@H]1C ?
EZH2 inh: inactive

Results for COC(=O)COc1cccc(NC(=O)c2ccc(Br)cc2)c1 ?
EZH2 inh: inactive

How did COc1cccc(-c2nc(SCC(=O)Nc3cccc(C(F)(F)F)c3)[nH]c(=O)c2C#N)c1 do in these assays?
EZH2 inh: 68

How did Cc1cc(=O)oc2cc(NC(=S)NCc3cccnc3)ccc12 do in these assays?
EZH2 inh: inactive

How did Cc1cc(=O)oc2c(O)c(O)ccc12 do in these assays?
EZH2 inh: inactive

How did C[C@H]1CN([C@@H](C)CO)S(=O)(=O)c2ccc(C#CC3(O)CCCC3)cc2O[C@H]1CN(C)C do in these assays?
EZH2 inh: inactive

Results for Cc1noc(C)c1NC(=O)Nc1ccc2c(c1)C(=O)N([C@@H](C)CO)C[C@@H](C)[C@H](CN(C)CC1CCCCC1)O2 ?
EZH2 inh: inactive

Results for O=c1cc(-c2ccc(O)cc2)oc2cc(O[C@@H]3O[C@H](CO)[C@@H](O)[C@H](O)[C@H]3O[C@@H]3OC[C@](O)(CO)[C@H]3O)cc(O)c12 ?
EZH2 inh: inactive

How did C=C(C(=O)O[C@@H]1O[C@H](CO)[C@@H](O)[C@H](O)[C@H]1O)[C@@H]1CC[C@@]2(C)C[C@H](O)C[C@@](C)(O)C2C1 (stereo partly drawn) do in these assays?
EZH2 inh: 64

Results for CC1=CC(=O)C2C(C)(C)CC(O)CC2(C)C1(O)CO (stereo not drawn) ?
EZH2 inh: inactive

How did Nc1nc(SCC(=O)c2ccc(Oc3ccccc3)cc2)n[nH]1 do in these assays?
EZH2 inh: inactive

How did COc1ccc(C(=O)Nc2ccc(CN3C(=O)[C@]4(O[C@H](CC(=O)N5Cc6ccccc6C[C@H]5CO)[C@@H]([Si](C)(C)c5ccc(OC)cc5)[C@@H]4C)c4ccccc43)cc2)cc1 do in these assays?
EZH2 inh: inactive

Results for O=C(O)c1cccc(CSc2n[nH]c(-c3ccc(Cl)cc3)n2)c1 ?
EZH2 inh: inactive

How did Cc1cc(C(F)(F)F)nc(SCc2cccc(C(=O)O)c2)n1 do in these assays?
EZH2 inh: inactive

What do the screens show for `CSc1nc(N2CCCCC2)c2c(c1C#N)CCCC2`?
EZH2 inh: 63

Results for C[C@H](CO)N1C[C@H](C)[C@H](CN(C)S(=O)(=O)c2ccccc2)Oc2ncc(C#CC(C)(C)O)cc2C1=O ?
EZH2 inh: inactive

What do the screens show for `C[C@H]1CN([C@@H](C)CO)S(=O)(=O)c2ccc(C3=CCCCC3)cc2O[C@H]1CN(C)Cc1ccccc1`?
EZH2 inh: 56.2

Results for Brc1ccc2noc(-c3ccccc3)c2c1 ?
EZH2 inh: 63

What do the screens show for `Cc1ccc(S(=O)(=O)N(C)CC(=O)Nc2ccccc2Sc2ccccc2)cc1`?
EZH2 inh: inactive
